Bioassay records deposited in PubChem by National Center for Advancing Translational Sciences (NCATS).
Most compounds without a hit are left out; they make up all but 5.4% or so of the library.
VP16 counter = Gal4-VP16 reporter inhibition counter-screen; actives 3.5% (n = 310,000); Drosophila S2 Gal4-VP16 UAS-luciferase, luminescence, 20 h; AID 2546; Potency, µM (series often up to 53.6 µM), usual class: inhibitors;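 further: Gal4-VP16 expression switched on by copper sulfate through the metallothionein promoter; nearly all actives have a fitted effect of over 50% in size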
RORg inh = inhibitors of mouse ROR gamma transcriptional activity; Drosophila S2 Gal4-RORgamma UAS-luciferase reporter, 20 h; Potency, µM (series often up to 53.6 µM), actives largely listed as inhibitors; actives 5.4% (n = 310,000); AID 2551; further: nearly all actives have a fitted effect of over 60% in size
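Using a luciferase readout, inhibitors were identified by reduced reporter activity in Drosophila cells coexpressing a copper-inducible Gal4–ROR gamma fusion and UAS-driven Photinus luciferase, incubated 20 hr after 700 uM copper sulfate.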
Six1-Eya2 inh = inhibitors of human Six1/Eya2 interaction; actives 0.56% (n = 360,000); AID 651725; AlphaScreen GST-Six1/His-Eya2 binding, biochemical; stronger effect = lower value; activity change, % (no concentration beside the values); in the data active means activity change below about -65%; inconclusive means mostly about -30% to -63%
Target sequence (O00167 whole entry, looked up): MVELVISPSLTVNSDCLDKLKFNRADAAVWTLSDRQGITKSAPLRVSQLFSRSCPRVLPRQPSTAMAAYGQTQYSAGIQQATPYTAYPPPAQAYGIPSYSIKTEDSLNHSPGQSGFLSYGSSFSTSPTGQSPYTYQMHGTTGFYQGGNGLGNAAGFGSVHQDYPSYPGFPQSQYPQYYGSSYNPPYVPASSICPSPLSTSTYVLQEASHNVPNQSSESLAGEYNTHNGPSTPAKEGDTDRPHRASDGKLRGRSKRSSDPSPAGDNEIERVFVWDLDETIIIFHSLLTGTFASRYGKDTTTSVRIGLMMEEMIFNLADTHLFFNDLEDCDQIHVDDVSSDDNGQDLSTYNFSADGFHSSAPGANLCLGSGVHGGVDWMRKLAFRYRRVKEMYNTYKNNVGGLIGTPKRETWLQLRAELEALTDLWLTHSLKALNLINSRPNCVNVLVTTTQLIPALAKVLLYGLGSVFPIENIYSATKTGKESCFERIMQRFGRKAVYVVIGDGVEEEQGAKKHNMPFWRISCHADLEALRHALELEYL
Target sequence (Q15475 whole entry, looked up): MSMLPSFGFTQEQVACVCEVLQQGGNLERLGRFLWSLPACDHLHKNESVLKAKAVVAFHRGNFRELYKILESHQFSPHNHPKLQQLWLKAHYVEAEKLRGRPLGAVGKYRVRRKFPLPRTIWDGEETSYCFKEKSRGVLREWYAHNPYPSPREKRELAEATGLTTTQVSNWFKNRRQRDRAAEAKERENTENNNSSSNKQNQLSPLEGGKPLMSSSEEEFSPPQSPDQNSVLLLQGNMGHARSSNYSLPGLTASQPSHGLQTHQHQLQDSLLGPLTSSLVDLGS
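Homogeneous AlphaScreen proximity assay pairing GST-Six1 with His-tagged Eya2 (added as 5X mix: 250 nM and 500 nM) in 50 mM Tris pH 8.0, 300 mM NaCl, 1 mM TCEP. Glutathione donor and nickel acceptor beads; 1 h, 37 °C, dark.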
CtBP-E1A inh = inhibitors of CtBP/E1A interaction; activity change, % (test concentration not listed); AlphaScreen GST-E1A/His-CtBP binding, 1536-well; stronger effect = lower value; actives 0.49% (n = 340,000); in the data active means activity change below about -65%; inconclusive means mostly about -30% to -63%
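In 5 uL wells, 23 nL compound meets equimolar GST-E1A and His-CtBP (5X stock 125 nM each) for 2 h, 37 °C. Beads (5X, 50 ug/mL) then 1 h, 37 °C, dark.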
p53 reactivator = re-activators of mutant p53; H1299 p53-A138V BP100-luciferase reporter, luminescence, 24 h; AID 504706; Potency, µM (doses to about 92.2 µM), actives largely listed as activators; actives 0.063% (n = 320,000); further: nearly all actives have a fitted effect of over 45% in size
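H1299 (p53-null), stable ts p53-A138V + BP100-Luc; 1000 cells/well, Opti-MEM/10% FBS; cpd 4 pt, 1:5; 24 h, 37 deg C, 5% CO2; detection reagent 10 min RT; luminescence.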
Large screens that a line does not name were inactive. Unless noted, the call rests on the fitted dose curve; in most records, active means well fitted curve in the direction sought with a large enough effect; inconclusive means small, poorly fitted or top-dose-only effect, or another doubt; inactive means no such curve, though single readings can be large; an effect the other way counts as inactive or inconclusive.

CCc1sc(C(=O)Nc2nc(-c3ccccn3)cs2)cc1C	Six1-Eya2 inh -67.5, CtBP-E1A inh -89.7 (no result: VP16 counter, RORg inh)
CCOC(=O)c1ccc(CC(=O)c2ccc(O)cc2O)o1	none
c1ccc(CCNc2ncnc3sccc23)nc1	VP16 counter 16µM, RORg inh inconclusive
CCN(Cc1ccccc1)c1ccc(/C=N/NC(=S)NC(C)C)cc1	VP16 counter 1.3µM, RORg inh 1.3µM
Oc1c(C(Nc2cccc(C(F)(F)F)c2)c2ccncc2)ccc2cccnc12 (stereo unspecified)	VP16 counter 5.6µM, RORg inh 4µM, Six1-Eya2 inh -92, CtBP-E1A inh -94
Cc1cc(C)c(S(=O)(=O)N2CCOC2CNC(=O)C(=O)NCCN(C)C)c(C)c1 (stereo unspecified)	none
Cc1cccc(N=c2oc3cc(O)ccc3cc2C(N)=O)c1	VP16 counter 14.1µM, RORg inh 11.2µM, p53 reactivator inconclusive
CCCCNC(=S)NNC(=O)c1csc(C)c1	none
Cc1cccc(N2CCN(Cc3nc(-c4cccc(Oc5ccccc5)c4)oc3C)CC2)n1	RORg inh inconclusive (no result: CtBP-E1A inh)
CCCNC(=O)c1cc(S(=O)(=O)N2CCc3ccccc32)cn1C	VP16 counter 14µM, RORg inh inconclusive (no result: p53 reactivator)
Nc1nonc1-n1nnc(C(=O)N/N=C/C=C/c2ccccc2)c1CSC1=NCCS1	VP16 counter 3.16µM, RORg inh 1.41µM, CtBP-E1A inh inconclusive
COc1ccccc1C(=O)NCCC(=O)Nc1ncccc1C	VP16 counter 8.9µM, RORg inh 5.6µM
O=C(CSc1n[nH]c(-c2ccc(Cl)cc2Cl)n1)Nc1ccccn1	none
CC(C)c1ccc(CC(=O)N2CCC2(C)C(=O)NCCC#N)cc1 (stereo unspecified)	none (no result: VP16 counter, RORg inh, p53 reactivator)
Oc1c(C(Nc2nccs2)c2ccc(C(F)(F)F)cc2)ccc2cccnc12 (stereo unspecified)	VP16 counter 1µM, RORg inh 0.56µM, Six1-Eya2 inh inconclusive, CtBP-E1A inh inconclusive, p53 reactivator inconclusive
N/C(=N/O)c1nc(N2CCCCC2)nc(N2CCCCC2)n1	VP16 counter inconclusive, RORg inh 8.9µM
O=C(Nc1cccc(Cl)c1)N1CCC(CO)(CCOc2ccccc2)CC1	none (no result: CtBP-E1A inh)
CCOC(=O)CCc1c(C)c2ccc(OCc3cc([N+](=O)[O-])ccc3OC)c(C)c2oc1=O	none (no result: Six1-Eya2 inh, CtBP-E1A inh)
COc1ccc(-c2nc(=S)[nH][nH]2)cc1	VP16 counter inconclusive, RORg inh 10µM
CCCNC(=S)N1CCC(NC(=O)c2cccc(C)c2)CC1	none
CCCC(=O)O[C@]1(C(=O)CCl)[C@H](C)C[C@@H]2[C@H]3CCC4=CC(=O)C=C[C@]4(C)[C@@]3(F)C(=O)C[C@@]21C	RORg inh 10µM (no result: Six1-Eya2 inh, CtBP-E1A inh, p53 reactivator)
S=c1c2c(nc3nc[nH]n13)CCC2	VP16 counter 0.89µM, RORg inh inconclusive (no result: CtBP-E1A inh)
COc1ccc(C(=O)NC(=S)NNC(=O)c2ccccc2O)cc1	Six1-Eya2 inh -92
Cc1ccc2c(Cl)c(C)c(N3CCCC3)nc2n1	VP16 counter 11µM, RORg inh 2.8µM
Oc1ccc(N=Nc2ccc3c(c2)OCO3)c2ccccc12	VP16 counter 0.631µM, RORg inh 0.126µM (no result: Six1-Eya2 inh, CtBP-E1A inh)
Cc1ccc(OCC(=O)N/N=C/c2cn(Cc3ccccc3)c3ccccc23)cc1	VP16 counter 7.08µM, RORg inh 5.01µM (no result: CtBP-E1A inh)
C/C(=N\NC(=O)c1ccc(Cl)c(Cl)c1)c1ccc(Br)s1	VP16 counter 0.63µM, RORg inh 0.63µM
Cc1ccsc1/C=N\NC(=O)CC(=O)NCc1ccccc1	none (no result: CtBP-E1A inh)
COc1ccc(-c2nsc3c(N4CCCCC4)ncnc23)cc1	VP16 counter inconclusive, RORg inh 1.1µM
CSCc1c(C(=O)Nc2ccccc2N2CCOCC2)oc2ccccc12	none (no result: VP16 counter, RORg inh)
CC(=O)OC[C@@]1(O)C[C@@]23CC[C@@H]4c5ccoc5CC[C@@]4(C)[C@@H]2CCC1C3	RORg inh inconclusive (no result: Six1-Eya2 inh, CtBP-E1A inh, p53 reactivator)
O=C(COC(=O)c1ccc([N+](=O)[O-])cc1Cl)Nc1cccnc1Cl	none (no result: VP16 counter, RORg inh)
COc1cc([C@H]2OC[C@H]3[C@@H]2CO[C@@H]3c2ccc(O[C@H]3O[C@H](CO)[C@@H](O)[C@H](O)[C@H]3O)c(OC)c2)ccc1O[C@@H]1O[C@H](CO)[C@@H](O)[C@H](O)[C@H]1O	none (no result: VP16 counter, RORg inh)
Brc1ccc2nc(-c3c[nH]c4ccccc34)cn2c1	VP16 counter inconclusive, RORg inh 0.2µM, p53 reactivator inconclusive
CC1(C)CC2(CC(c3ccccc3)c3ccc(O)cc3O2)NC(=S)N1 (stereo unspecified)	RORg inh 11µM
CCCNC(=O)c1nn2cc(Br)cnc2c1Br	RORg inh inconclusive
CCOC(=O)c1sc(NC(=O)c2cccnc2)c(C#N)c1C	p53 reactivator inconclusive
CNC(=O)c1[nH]cnc1C(=O)Nc1ccccc1OC	VP16 counter 16µM, RORg inh 13µM
CCOc1ccc(/C=C/C(=O)c2cc(Br)ccc(=O)c2O)cc1	VP16 counter 22µM, RORg inh inconclusive
Cc1ccccc1NC(=S)NCc1ccccc1	VP16 counter 11µM, RORg inh 4µM
Nc1nc2ccccc2n1/N=C/c1cccnc1	none (no result: VP16 counter, RORg inh, p53 reactivator)
Cc1ccc(C(C)C)cc1NC(=O)Nc1ccc([N+](=O)[O-])cc1	VP16 counter 12.6µM, RORg inh 35.5µM (no result: CtBP-E1A inh)
CCCCC(=O)N/N=C/c1ccc(Sc2cccc3cccnc23)o1	VP16 counter 11µM, RORg inh 5.6µM, Six1-Eya2 inh -80, CtBP-E1A inh -88
Cc1cc(S(=O)(=O)NCCC2=CCCCC2)ccc1Br	none (no result: VP16 counter, RORg inh)
Cc1ccn2c(Nc3ccccc3C)c(-c3ccccn3)nc2c1	VP16 counter inconclusive, RORg inh 14µM, Six1-Eya2 inh -82, CtBP-E1A inh -93, p53 reactivator inconclusive
CCN(CC)c1ccc(C=Nc2cccc(S(=O)(=O)N3CCOCC3)c2)c(O)c1	none (no result: VP16 counter, RORg inh)
COCC(=O)N1CCC2(CC1)CN(c1ccccn1)C2	none (no result: Six1-Eya2 inh, CtBP-E1A inh, p53 reactivator)
Cc1nc2c(C#N)c(C)[nH]n2c(=O)c1Cc1ccccc1	none
Cc1ncsc1CCC(=O)N1CCCC(C(=O)c2cccc(Cl)c2)C1 (stereo unspecified)	none (no result: CtBP-E1A inh)
O=c1[nH]c(-c2ccccn2)nc2ccccc12	VP16 counter 7.1µM, RORg inh 4µM, Six1-Eya2 inh -91, CtBP-E1A inh -89, p53 reactivator inconclusive
COc1cccc(/C=N/Nc2ncnc3scc(-c4ccccc4)c23)c1O	VP16 counter 13µM, RORg inh 2.8µM, Six1-Eya2 inh -93
COc1ccc(/C=C/CN2CCCC(CO)(Cc3cccc(Cl)c3)C2)cc1 (stereo unspecified)	VP16 counter inconclusive
CC1CCN(C(=O)CSc2nnc(-c3ccccc3F)o2)CC1	none
O=C(Nc1nccs1)c1cc(Cl)ccc1[N+](=O)[O-]	VP16 counter inconclusive, RORg inh 13µM
CCOC(=O)N/N=C1/C[C@@H](O)[C@@H](O)[C@@H]2[C@@H]3C(=O)N(C4CCCCC4)C(=O)[C@H]3CC[C@@H]12	none (no result: Six1-Eya2 inh, CtBP-E1A inh, p53 reactivator)
CC(Oc1cccc(Cl)c1)C(=O)Nc1nc(-c2ccccn2)cs1 (stereo unspecified)	Six1-Eya2 inh inconclusive, CtBP-E1A inh -74, p53 reactivator inconclusive (no result: VP16 counter, RORg inh)
Cc1ccc(N(CC2CO2)S(=O)(=O)c2ccccc2[N+](=O)[O-])cc1 (stereo unspecified)	none
COc1ccc(Cn2c3nc4ccccc4nc3c3c(=O)n(Cc4ccco4)cnc32)cc1	VP16 counter inconclusive, RORg inh 10µM (no result: Six1-Eya2 inh, CtBP-E1A inh)
CCOc1ccc(C(=O)Nc2ccccc2N2CCN(C(=O)c3ccccc3)CC2)cc1[N+](=O)[O-]	none
